Source: PubChem BioAssay AID1159580 (chemical genetic matrix, 2015)
Among all 5,500 compounds or so, about 2,000 (36%) were called active. Another 18% or so got no clear call; they are omitted. Cut-off read from the data, not from the text of the source: active = normalized growth mostly below about 0.91 (no sharp cut-off); inconclusive = no clear call, values can overlap the other calls; inactive = mostly above about 0.92. This is one part of the list.

Test: chemical genetic growth profiling, strain panel (AID 1159580);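 note: tested at 20 µM; growth read once vehicle control cultures reached saturation at 30 °C; 1 = growth at the plate median or of vehicle wells; lower values mean less growth of the strain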
Settings: growth OD
[1] = S. cerevisiae deletion strains, locus YAR019C, strain CDC15, stronger effect = lower value
[2] = S. cerevisiae deletion strains, locus YBL105C, strain PKC1, stronger effect = lower value
[3] = S. cerevisiae deletion strains, locus YBR135W, strain CKS1, stronger effect = lower value
[4] = S. cerevisiae deletion strains, locus YBR136W, strain MEC1, stronger effect = lower value
[5] = S. cerevisiae deletion strains, locus YBR160W, strain CDC28, stronger effect = lower value
[6] = S. cerevisiae deletion strains, locus YDL017W, strain CDC7, stronger effect = lower value
[7] = S. cerevisiae deletion strains, locus YDL028C, strain MPS1, stronger effect = lower value
[8] = S. cerevisiae deletion strains, locus YDL101C, strain DUN1, stronger effect = lower value
[9] = S. cerevisiae deletion strains, locus YDL108W, strain KIN28, stronger effect = lower value
[10] = S. cerevisiae deletion strains, locus YDL132W, strain cdc53, stronger effect = lower value
[11] = S. cerevisiae deletion strains, locus YDL214C, strain PRR2, stronger effect = lower value
[12] = S. cerevisiae deletion strains, locus YDR052C, strain DBF4, stronger effect = lower value
[13] = S. cerevisiae deletion strains, locus YDR054C, strain cdc34, stronger effect = lower value
[14] = S. cerevisiae deletion strains, locus YDR226W, strain ADK1, stronger effect = lower value
[15] = S. cerevisiae deletion strains, locus YDR477W, strain SNF1, stronger effect = lower value
[16] = S. cerevisiae deletion strains, locus YER123W, strain YCK3, stronger effect = lower value
[17] = S. cerevisiae deletion strains, locus YER133W, strain GLC7, stronger effect = lower value
[18] = S. cerevisiae deletion strains, locus YFL009W, strain cdc4, stronger effect = lower value
[19] = S. cerevisiae deletion strains, locus YFL029C, strain CAK1, stronger effect = lower value
[20] = S. cerevisiae deletion strains, locus YFR003C, strain YPI1, stronger effect = lower value
[21] = S. cerevisiae deletion strains, locus YFR019W, strain FAB1, stronger effect = lower value
[22] = S. cerevisiae deletion strains, locus YFR028C, strain CDC14, stronger effect = lower value
[23] = S. cerevisiae deletion strains, locus YGR040W, strain KSS1, stronger effect = lower value
[24] = S. cerevisiae deletion strains, locus YGR052W, strain FMP48, stronger effect = lower value
[25] = S. cerevisiae deletion strains, locus YGR092W, strain DBF2, stronger effect = lower value
[26] = S. cerevisiae deletion strains, locus YHR030C, strain SLT2, stronger effect = lower value
[27] = S. cerevisiae deletion strains, locus YHR079C, strain IRE1, stronger effect = lower value
[28] = S. cerevisiae deletion strains, locus YHR082C, strain KSP1, stronger effect = lower value
[29] = S. cerevisiae deletion strains, locus YHR205W, strain SCH9, stronger effect = lower value
[30] = S. cerevisiae deletion strains, locus YIL147C, strain SLN1, stronger effect = lower value
[31] = S. cerevisiae deletion strains, locus YJL095W, strain BCK1, stronger effect = lower value
[32] = S. cerevisiae deletion strains, locus YJL128C, strain PBS2, stronger effect = lower value
[33] = S. cerevisiae deletion strains, locus YJL157C, strain FAR1, stronger effect = lower value
[34] = S. cerevisiae deletion strains, locus YJR016C, strain ILV3, stronger effect = lower value
[35] = S. cerevisiae deletion strains, locus YJR066W, strain TOR1 (second series), stronger effect = lower value
[36] = S. cerevisiae deletion strains, locus YJR066W, strain TOR1, stronger effect = lower value
[37] = S. cerevisiae deletion strains, locus YKL048C, strain ELM1, stronger effect = lower value
[38] = S. cerevisiae deletion strains, locus YKL067W, strain YNK1, stronger effect = lower value
[39] = S. cerevisiae deletion strains, locus YKL101W, strain HSL1, stronger effect = lower value
[40] = S. cerevisiae deletion strains, locus YKL193C, strain SDS22, stronger effect = lower value
[41] = S. cerevisiae deletion strains, locus YKL203C, strain TOR2, stronger effect = lower value
[42] = S. cerevisiae deletion strains, locus YLR113W, strain HOG1, stronger effect = lower value
[43] = S. cerevisiae deletion strains, locus YLR133W, strain CKI1, stronger effect = lower value
[44] = S. cerevisiae deletion strains, locus YLR403W, strain SFP1, stronger effect = lower value
[45] = S. cerevisiae deletion strains, locus YML070W, strain DAK1, stronger effect = lower value
[46] = S. cerevisiae deletion strains, locus YMR001C, strain CDC5, stronger effect = lower value
[47] = S. cerevisiae deletion strains, locus YMR205C, strain PFK2 (second series), stronger effect = lower value
[48] = S. cerevisiae deletion strains, locus YMR277W, strain FCP1, stronger effect = lower value
[49] = S. cerevisiae deletion strains, locus YNL006W, strain LST8, stronger effect = lower value
[50] = S. cerevisiae deletion strains, locus YNL020C, strain ARK1, stronger effect = lower value
[51] = S. cerevisiae deletion strains, locus YNL161W, strain CBK1, stronger effect = lower value
[52] = S. cerevisiae deletion strains, locus YNL183C, strain NPR1, stronger effect = lower value
[53] = S. cerevisiae deletion strains, locus YNL207W, strain RIO2, stronger effect = lower value
[54] = S. cerevisiae deletion strains, locus YNL222W, strain SSU72, stronger effect = lower value
[55] = S. cerevisiae deletion strains, locus YNL307C, strain MCK1 (second series), stronger effect = lower value
[56] = S. cerevisiae deletion strains, locus YOL078W, strain AVO1, stronger effect = lower value
[57] = S. cerevisiae deletion strains, locus YOL136C, strain PFK27, stronger effect = lower value
[58] = S. cerevisiae deletion strains, locus YOR061W, strain CKA2, stronger effect = lower value
[59] = S. cerevisiae deletion strains, locus YOR119C, strain RIO1, stronger effect = lower value
[60] = S. cerevisiae deletion strains, locus YOR231W, strain MKK1, stronger effect = lower value
[61] = S. cerevisiae deletion strains, locus YOR329C, strain SCD5, stronger effect = lower value
[62] = S. cerevisiae deletion strains, locus YPL031C, strain PHO85, stronger effect = lower value
[63] = S. cerevisiae deletion strains, locus YPL153C, strain RAD53, stronger effect = lower value
[64] = S. cerevisiae deletion strains, locus YPL204W, strain HRR25, stronger effect = lower value
[65] = S. cerevisiae deletion strains, locus YPL209C, strain IPL1, stronger effect = lower value
[66] = S. cerevisiae deletion strains, locus YPL256C, strain CLN2, stronger effect = lower value
[67] = S. cerevisiae deletion strains, locus YPR025C, strain CCL1, stronger effect = lower value
[68] = S. cerevisiae deletion strains, locus YPR106W, strain ISR1, stronger effect = lower value
[69] = S. cerevisiae deletion strains, locus YPR111W, strain DBF20, stronger effect = lower value
[70] = S. cerevisiae deletion strains, strain NNK1, stronger effect = lower value
[71] = S. cerevisiae deletion strains, strain TSCII, stronger effect = lower value
[72] = S. cerevisiae deletion strains, locus YAL013W, strain DEP1, stronger effect = lower value
[73] = S. cerevisiae deletion strains, locus YBR229C, strain ROT2, stronger effect = lower value
[74] = S. cerevisiae deletion strains, locus YCL061C, strain MRC1, stronger effect = lower value
[75] = S. cerevisiae deletion strains, locus YDR150W, strain NUM1, stronger effect = lower value
[76] = S. cerevisiae deletion strains, locus YEL061C, strain CIN8, stronger effect = lower value
[77] = S. cerevisiae deletion strains, locus YGR078C, strain PAC10, stronger effect = lower value
[78] = S. cerevisiae deletion strains, locus YHR087W, strain rtc3, stronger effect = lower value
[79] = S. cerevisiae deletion strains, locus YJR043C, strain POL32, stronger effect = lower value
[80] = S. cerevisiae deletion strains, locus YKL190W, strain CNB1, stronger effect = lower value
[81] = S. cerevisiae deletion strains, locus YLR039C, strain RIC1, stronger effect = lower value
[82] = S. cerevisiae deletion strains, locus YLR058C, strain SHM2 (second series), stronger effect = lower value
[83] = S. cerevisiae deletion strains, locus YLR085C, strain ARP6, stronger effect = lower value
[84] = S. cerevisiae deletion strains, locus YLR262C, strain YPT6, stronger effect = lower value
[85] = S. cerevisiae deletion strains, locus YML094W, strain GIM5, stronger effect = lower value
[86] = S. cerevisiae deletion strains, locus YMR219W, strain ESC1, stronger effect = lower value
[87] = S. cerevisiae deletion strains, locus YMR263W, strain SAP30, stronger effect = lower value
[88] = S. cerevisiae deletion strains, locus YNL128W, strain TEP1, stronger effect = lower value
[89] = S. cerevisiae deletion strains, locus YNL298W, strain CLA4 (second series), stronger effect = lower value
[90] = S. cerevisiae deletion strains, locus YNL322C, strain KRE1, stronger effect = lower value
[91] = S. cerevisiae deletion strains, locus YNR030W, strain Alg12, stronger effect = lower value
[92] = S. cerevisiae deletion strains, locus YPL055C, strain LGE1, stronger effect = lower value
[93] = S. cerevisiae deletion strains, locus YPL241C, strain CIN2, stronger effect = lower value
[94] = S. cerevisiae deletion strains, locus YPR135W, strain CTF4, stronger effect = lower value

Measured: normalized growth

Cc1noc(C)c1S(=O)(=O)Nc1csc(C(F)(F)F)c1-c1ccccc1
inactive: [1] 0.976 | [2] 0.982 | [3] 0.983 | [4] 0.978 | [5] 0.982 | [6] 0.979 | [7] 0.973 | [8] 0.97 | [9] 0.985 | [10] 0.977 | [11] 0.997 | [12] 0.979 | [13] 0.973 | [14] 0.979 | [15] 1.04 | [16] 1.05 | [17] 1.02 | [18] 0.969 | [19] 0.979 | [20] 0.983 | [21] 1.01 | [22] 0.97 | [23] 1.04 | [24] 1.12 | [25] 1.02 | [26] 1.09 | [27] 1.06 | [28] 1.08 | [29] 1 | [30] 0.975 | [31] 1.07 | [32] 0.957 | [33] 1.01 | [34] 0.982 | [35] 1.04 | [36] 1.07 | [37] 0.973 | [38] 1 | [39] 0.978 | [40] 0.976 | [41] 1.08 | [42] 1.04 | [43] 1.01 | [44] 1.05 | [45] 1.04 | [46] 0.971 | [47] 0.995 | [48] 0.98 | [49] 0.98 | [50] 0.993 | [51] 0.972 | [52] 1.06 | [53] 0.978 | [54] 0.98 | [55] 1 | [56] 0.978 | [57] 1.02 | [58] 0.985 | [59] 1.02 | [60] 1.05 | [61] 0.975 | [62] 1.03 | [63] 1.04 | [64] 1.04 | [65] 0.975 | [66] 1.01 | [67] 0.98 | [68] 0.981 | [69] 0.97 | [70] 0.964 | [71] 0.983

O=S(=O)(NCc1cc(Cl)cc(Cl)c1)c1cc(C(F)(F)F)cc(C(F)(F)F)c1
inactive: [1] 1 | [2] 0.994 | [3] 0.998 | [4] 0.998 | [5] 0.998 | [6] 0.998 | [7] 0.994 | [8] 0.994 | [9] 0.997 | [10] 0.987 | [11] 0.935 | [12] 0.996 | [13] 0.985 | [14] 0.992 | [15] 0.912 | [16] 0.907 | [17] 0.928 | [18] 0.992 | [19] 1 | [20] 0.996 | [21] 0.902 | [22] 0.997 | [23] 0.894 | [24] 0.878 | [25] 0.881 | [27] 0.835 | [28] 0.896 | [29] 0.908 | [30] 0.996 | [31] 0.875 | [32] 0.923 | [33] 0.926 | [34] 0.995 | [35] 0.947 | [36] 0.955 | [37] 0.954 | [38] 0.961 | [39] 0.907 | [40] 0.998 | [41] 0.982 | [43] 0.918 | [44] 0.939 | [45] 0.915 | [46] 0.996 | [47] 0.954 | [48] 0.996 | [49] 0.991 | [50] 0.899 | [51] 0.999 | [52] 1.01 | [53] 1 | [54] 0.996 | [55] 0.765 | [56] 0.997 | [57] 0.895 | [58] 0.935 | [59] 0.982 | [60] 0.933 | [61] 0.995 | [62] 0.897 | [63] 0.912 | [64] 0.888 | [65] 0.997 | [66] 0.87 | [67] 0.995 | [68] 0.997 | [69] 0.989 | [70] 0.988 | [71] 0.999
active: [26] 0.621 | [42] 0.803

O=S(=O)(NCCc1ccncc1)c1cc(C(F)(F)F)cc(C(F)(F)F)c1
inactive: [72] 1 | [73] 0.988 | [74] 0.963 | [8] 0.966 | [75] 0.913 | [76] 1 | [77] 0.987 | [26] 1.01 | [78] 1.07 | S. cerevisiae deletion strains, locus YJL187C, strain SWE1, stronger effect = lower value 1.01 | [79] 0.964 | S. cerevisiae deletion strains, locus YJR075W, strain HOC1, stronger effect = lower value 1.02 | [80] 1.01 | [81] 0.976 | [82] 1 | [83] 1.05 | [84] 1.03 | [85] 1.02 | [86] 0.993 | [87] 1.01 | [88] 0.989 | S. cerevisiae deletion strains, locus YNL153C, strain GIM3, stronger effect = lower value 0.994 | [89] 0.986 | [90] 1 | [91] 1.03 | S. cerevisiae deletion strains, locus YOL006C, strain TOP1, stronger effect = lower value 0.976 | [92] 1.02 | [93] 0.98 | [94] 0.942 | S. cerevisiae strains, strain wild type, stronger effect = lower value 0.979

CCOC(=O)C(=CNNS(=O)(=O)c1cc(C(F)(F)F)cc(C(F)(F)F)c1)C(=O)OCC
inactive: [72] 1.01 | [73] 0.997 | [74] 0.979 | [8] 0.929 | S. cerevisiae deletion strains, locus YDL134C, strain PPH21, stronger effect = lower value 1 | [75] 1 | [76] 1.01 | [77] 0.967 | [26] 1 | [78] 0.96 | [79] 0.973 | [80] 0.992 | [81] 0.931 | [82] 0.954 | [83] 1.03 | [84] 0.968 | [85] 0.988 | [86] 0.989 | [87] 1.04 | [88] 0.945 | [89] 1 | [90] 0.993 | [91] 1 | [92] 1.03 | [93] 1.02 | [94] 0.964
